“And” between values parts separate entries of the source, which are not always exact repeats. Equal entries are not always repeated. About 83,000 compounds went through this panel and 20% of them were active in at least one assay; those are over-represented in the sample as a whole.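 96-well plates, one dose, 48 hours. Percent growth reported; active if below 10.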 The source made the active and inactive calls.
Legend:
Assay in all cases: NCI-60 one-dose screen, 48 h (100 = growth as untreated, 0 = no growth, -100 = all killed)
Conditions in all cases: 10 µM unless noted
[1] = test system: SR leukemia
[2] = test system: RPMI-8226 leukemia
[3] = test system: OVCAR-8 ovarian
[4] = test system: OVCAR-5 ovarian
[5] = test system: OVCAR-4 ovarian
[6] = test system: SK-OV-3 ovarian
[7] = test system: IGROV1 ovarian
[8] = test system: OVCAR-3 ovarian
[9] = test system: HS 578T breast
[10] = test system: NCI/ADR-RES ovarian

Measured: growth

O=C(Nc1ccc(Cl)cc1)c1cc2ccccc2cc1O
15.8% (inactive) and 4.92% (active): [9]
14.4% (inactive) and 5.62% (active): [8]
12.5% (inactive) and 6.49% (active): [10]
26.1% (inactive) and -5.89% (active): [3]
inactive: [4] 78.8% and 42.7% | [5] 34.5% and 20.9% | [6] 18.9% | [7] 23.3% and 21.8%
active: [2] -10.7% and -29%
15.8% (inactive) and -13.9% (active): [1]

O=[N+]([O-])c1ccccc1/C=N\Nc1ccccc1
inactive: [1] 98.5% and 51.8% | [2] 77.5% and 95.6% | [3] 91.1% and 89.9% | [4] 91.1% and 89.2% | [5] 82.2% and 86.3% | [6] 90.6% and 93.7% | [7] 74.4% and 59.1% | [8] 94.5% and 92.7% | [9] 90.3% and 118% | [10] 73.3% and 75.6%

O=C(CN1CCOCC1)N1CCOCC1
inactive: [1] 94.5% and 97.8% | [2] 96.3% and 106% | [3] 109% and 104% | [4] 115% and 91.5% | [5] 113% and 114% | [6] 110% and 96.3% | [7] 117% and 115% | [8] 115% and 128% | [9] 111% and 106% | [10] 107% and 114%

O=C(N/N=C/c1ccc2c(c1)OCO2)c1ccncc1
inactive: [1] 113% and 134% | [2] 111% and 103% | [3] 100% and 109% | [4] 98.7% and 113% | [5] 103% and 98.7% | [6] 101% and 104% | [7] 88.7% and 86.6% | [8] 106% and 96.5% | [9] 103% and 102% | [10] 101% and 106%

O=C(Nc1ccc(Br)cc1)c1cc(Br)ccc1O
inactive: [3] 22.5% and 20.5% | [4] 30.4% and 17.4% | [7] 13.6%
16.9% (inactive) and -8.2% (active): [2]
9.76% (active) and 24.8% (inactive): [5]
active: [1] 1.42% | [6] 4.48% and -11.3% | [8] -18.3% and -5.1% | [9] -1.71% and -5.35% | [10] 4.45% and -5.6%

O=S(=O)(Nc1ccccc1)C1CCCCC1
inactive: [1] 92.1% and 90.5% | [2] 93.9% and 106% | [3] 110% and 108% | [4] 107% and 104% | [5] 108% and 117% | [6] 107% and 103% | [7] 105% and 127% | [8] 111% and 104% | [9] 123% and 108% | [10] 112% and 105%

CNC(=O)c1ccc(C)c(-n2c(C)cc(OCc3ccc(F)cc3F)c(Br)c2=O)c1
inactive: [1] 64.9% and 85.9% | [2] 48.2% and 74% | [3] 70.3% and 86.8% | [4] 77.1% and 86.2% | [5] 73.7% and 84.9% | [6] 76.4% and 91.3% | [7] 84.6% and 92% | [8] 85.1% and 101% | [9] 103% | [10] 80.5% and 80.7%

Cc1cc(C)c(N)c(Br)c1
inactive: [1] 98.8% and 100% | [2] 100% and 96.7% | [3] 123% and 106% | [4] 101% and 78.3% | [5] 107% and 88.6% | [6] 102% and 96% | [7] 97.1% and 97.7% | [8] 117% and 96.8% | [9] 121% and 93.6% | [10] 113% and 69.2%

O=c1c2ccccc2nc2n1Cc1nc3ccccc3c(=O)n1C2
inactive: [1] 85.9% | [2] 93% and 102% | [3] 112% and 110% | [4] 101% and 102% | [5] 95.2% and 108% | [6] 112% and 110% | [7] 88% and 106% | [8] 92.6% and 112% | [9] 91.7% and 114% | [10] 102% and 105%

CN1CCN(c2ccc3nc(-c4c(N)c5c(F)cccc5[nH]c4=O)[nH]c3c2)CC1
inactive: [2] 47.5% and 53.7% | [3] 35.4% and 28.2% | [4] 56.1% and 61.3% | [5] 64.7% and 53.9% | [7] 13.9% and 13.5% | [8] 53.5% and 48.2% | [10] 41% and 47%
1.69% (active) and 24.6% (inactive): [6]
active: [1] -11.8% and 1.99% | [9] 2.57%

Oc1ccc(/C=C/c2ccccc2)cc1
inactive: [1] 48.6% and 69.6% | [2] 61.3% and 81.8% | [3] 66.2% and 50.5% | [4] 97.5% and 140% | [5] 61.5% | [6] 94.8% and 99.4% | [7] 57.5% and 59.9% | [8] 79.1% and 76.5% | [9] 86.7% | [10] 43.5% and 41.6%

N#CCCOc1ccccc1
inactive: [1] 104% | [2] 103% | [3] 98.9% | [4] 107% | [5] 98.8% | [6] 97% | [7] 102% | [8] 114% | [9] 99.5% | [10] 112%

CCN(CC)CCOc1ccc2c(c1)C(=O)c1cc(OCCN(CC)CC)ccc1-2
inactive: [1] 93% | [3] 46.5% and 59.3% | [4] 108% | [5] 60.7% and 40.7% | [6] 90% and 87.6% | [7] 78.3% | [8] 96.1% and 70.5% | [9] 97.8% and 91.7% | [10] 69.7% and 70.8%
67.1% (inactive) and 7.54% (active): [2]

CC(=O)Nc1ccc(O)cc1
inactive: [1] 117% and 98.7% | [2] 105% | [3] 92.1% and 103% and 109% | [4] 91.6% and 118% and 105% | [5] 105% and 131% | [6] 114% and 115% and 91.5% | [7] 107% and 114% | [8] 103% and 102% and 107% | [9] 113% and 109% | [10] 101% and 93.7% and 104%

CCCCCCCCCCCCCCCc1cc(O)ccc1N
inactive: [1] 74.7% and 37.7% | [2] 39.9% and 10.3% | [3] 87.8% and 87.1% | [4] 92.7% and 124% | [6] 89.2% and 69% | [7] 16.5% and 45.2% | [8] 66.8% and 50.9% | [9] 107% and 95.2% | [10] 72.1% and 49.7%
65.2% (inactive) and -19.7% (active): [5]

COC(=O)[C@H]1CCCN1C(=O)C1CCCN1C(=O)[C@@H](Cc1ccccc1)NC(=S)Nc1cc(C(F)(F)F)cc(C(F)(F)F)c1 (stereo not given in full)
inactive: [1] 95.2% and 67.5% | [2] 109% and 66.2% | [3] 100% and 87% | [4] 98.9% and 90.4% | [5] 104% and 80.7% | [6] 128% and 109% | [7] 123% and 69.8% | [8] 111% and 77.1% | [9] 105% and 98.2% | [10] 109% and 93.9%

COC(=O)c1nc(N)nc(C(=O)OC)c1C(=O)c1ccc(OC)cc1
inactive: [1] 90.2% and 22.8% | [2] 107% and 32.6% | [3] 105% and 55.1% | [4] 121% and 87.5% | [5] 105% and 37.6% | [6] 106% and 83.3% | [7] 106% and 66.6% | [8] 117% and 70.1% | [9] 105% and 81.2% | [10] 105% and 37.4%
